Measured potencies and affinities stand elsewhere. Values without a mark were called inactive.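 How the source made its calls: active means compounds whose fitted half-maximal drop in cell ATP occurs at no more than twice the top tested dose; inconclusive means flat moderate signal drop, or unreliable curve fit; inactive means the rest.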
Assay: viability loss in MITF-independent A375 cells – cell-based, CellTiter-Glo luminescence, dry powder, set 7, counter-screen for MITF inhibitor project, dose response (AID 624490)
Conditions: ATP luminescence (CellTiter-Glo), 24 h; series mostly up to 35 µM; activity change, negative = cytotoxicity: at the top concentration

Structure (SMILES)	activity change, negative = cytotoxicity
NC1=C(NS(=O)(=O)c2ccc(Br)cc2)C(=O)c2ccccc2C1=O	1.24%
O=C1C(Nc2ccccc2)=C(c2ccccc2)C(=O)c2ccccc21	-0.601%
NC1=C(NS(=O)(=O)c2ccc(Br)s2)C(=O)c2ccccc2C1=O	3.52%
